Three compounds from PubChem BioAssay (NCI) can be followed below.

This is part of a sample that, as a whole, favours compounds with a hit. Of some 83,000 tested, about 20% had one in any assay.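 Activity criterion: percent growth below 10, measured after cells in 96-well plates were exposed to a single compound concentration for 48 hours.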 Unmarked numbers belong to inactive results.

The assay deals with HL-60(TB) leukemia. The assay can be described thus: NCI-60 one-dose screen, 48 h (100 = growth as untreated, 0 = no growth, -100 = all killed). The conditions noted are these: 10 µM unless noted.
For `Nc1nnc(-c2cncc(Br)c2)c(-c2c[nH]c3ccc(Cl)cc23)n1`, the growth is 64.3%.

For the compound `O=C(O)CC1S/C(=N/N=C/c2nc3ccccc3s2)NC1=O` (stereo not drawn), the growth was 98.4%.

As for `CCOC(=O)C1=C(N)N(c2ccccc2)C2=C(C(=O)CC(C)(C)C2)C1c1ccccc1OC` (stereo not drawn), the growth was 99.2%.
